# Reference: the supplement of paper PMC11732987, “Enantioselective OTUD7B fragment discovery through chemoproteomics screening and high-throughput optimisation” (Communications Chemistry, 2025)
# A number with no mark means an inactive call.
# Key:
# Assay in all cases: log2 ratio of Biotin-Ahx-Ub-VS probe labelling (fragment/DMSO); higher = less target engagement (more negative = stronger competition), active = hit call of the paper (q ≤ 0.05, log2 ratio ≤ -1)
# Conditions in all cases: compound concentration: 200 uM; treatment time: 3 h
# [1] = target: T1, USP42 (UniProt Q9H9J4)
# T1 sequence (whole entry): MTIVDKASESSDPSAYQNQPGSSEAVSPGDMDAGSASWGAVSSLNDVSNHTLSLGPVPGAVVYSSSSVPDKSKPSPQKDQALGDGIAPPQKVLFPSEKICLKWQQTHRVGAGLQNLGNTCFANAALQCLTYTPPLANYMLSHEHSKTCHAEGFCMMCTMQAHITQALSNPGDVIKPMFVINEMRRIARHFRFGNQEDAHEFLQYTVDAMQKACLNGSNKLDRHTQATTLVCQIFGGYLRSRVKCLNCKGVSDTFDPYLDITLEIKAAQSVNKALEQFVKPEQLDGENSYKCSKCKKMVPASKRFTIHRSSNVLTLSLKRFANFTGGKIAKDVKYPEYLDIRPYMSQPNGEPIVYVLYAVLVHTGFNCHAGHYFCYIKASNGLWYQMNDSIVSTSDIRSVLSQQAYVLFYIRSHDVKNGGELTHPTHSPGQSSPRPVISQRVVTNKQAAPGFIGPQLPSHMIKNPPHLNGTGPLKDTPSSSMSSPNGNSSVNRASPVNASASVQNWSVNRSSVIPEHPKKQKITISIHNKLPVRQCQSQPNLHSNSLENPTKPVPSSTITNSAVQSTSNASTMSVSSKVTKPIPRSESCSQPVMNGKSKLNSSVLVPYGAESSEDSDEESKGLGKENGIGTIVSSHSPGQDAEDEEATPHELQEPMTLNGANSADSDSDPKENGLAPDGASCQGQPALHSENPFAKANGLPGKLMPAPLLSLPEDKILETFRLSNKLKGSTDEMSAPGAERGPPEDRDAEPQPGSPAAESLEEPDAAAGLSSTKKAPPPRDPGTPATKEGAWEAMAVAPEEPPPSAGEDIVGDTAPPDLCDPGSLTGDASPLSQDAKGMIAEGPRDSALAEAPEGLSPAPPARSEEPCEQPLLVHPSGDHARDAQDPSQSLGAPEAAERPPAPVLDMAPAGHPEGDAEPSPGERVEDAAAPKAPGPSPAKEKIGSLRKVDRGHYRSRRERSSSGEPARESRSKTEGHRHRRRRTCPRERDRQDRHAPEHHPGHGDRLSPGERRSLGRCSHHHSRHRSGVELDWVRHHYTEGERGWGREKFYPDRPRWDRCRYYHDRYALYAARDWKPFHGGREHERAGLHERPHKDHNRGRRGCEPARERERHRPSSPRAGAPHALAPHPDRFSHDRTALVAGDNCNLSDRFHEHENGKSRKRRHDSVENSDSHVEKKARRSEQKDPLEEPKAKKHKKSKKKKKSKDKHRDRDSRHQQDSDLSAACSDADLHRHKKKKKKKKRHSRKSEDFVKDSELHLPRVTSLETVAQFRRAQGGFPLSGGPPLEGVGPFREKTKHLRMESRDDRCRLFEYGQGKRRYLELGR
# Outline: (§1)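 Labelled DUBs from HEK293T lysate were NeutrAvidin-enriched, digested with LysC and trypsin, and run by diaPASEF LC-MS/MS. Before that, each 495 µg sample in Tris/CHAPS/IGEPAL buffer with protease inhibitors was treated in triplicate with fragment at 200 µM or vehicle for 3 h, then with Biotin-Ahx-Ub-VS at 0.5 µM final for 1 h. Values are average log2 ratios of fragment over vehicle by unpaired t-test, based on global-median-normalised Spectronaut label-free quantities from proteins with ≥2 unique peptides.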
# [2] = target: USP46 (UniProt P62068)
# Outline: as §1
# [3] = target: T2, USP47 (UniProt Q96K76)
# T2 sequence (whole entry): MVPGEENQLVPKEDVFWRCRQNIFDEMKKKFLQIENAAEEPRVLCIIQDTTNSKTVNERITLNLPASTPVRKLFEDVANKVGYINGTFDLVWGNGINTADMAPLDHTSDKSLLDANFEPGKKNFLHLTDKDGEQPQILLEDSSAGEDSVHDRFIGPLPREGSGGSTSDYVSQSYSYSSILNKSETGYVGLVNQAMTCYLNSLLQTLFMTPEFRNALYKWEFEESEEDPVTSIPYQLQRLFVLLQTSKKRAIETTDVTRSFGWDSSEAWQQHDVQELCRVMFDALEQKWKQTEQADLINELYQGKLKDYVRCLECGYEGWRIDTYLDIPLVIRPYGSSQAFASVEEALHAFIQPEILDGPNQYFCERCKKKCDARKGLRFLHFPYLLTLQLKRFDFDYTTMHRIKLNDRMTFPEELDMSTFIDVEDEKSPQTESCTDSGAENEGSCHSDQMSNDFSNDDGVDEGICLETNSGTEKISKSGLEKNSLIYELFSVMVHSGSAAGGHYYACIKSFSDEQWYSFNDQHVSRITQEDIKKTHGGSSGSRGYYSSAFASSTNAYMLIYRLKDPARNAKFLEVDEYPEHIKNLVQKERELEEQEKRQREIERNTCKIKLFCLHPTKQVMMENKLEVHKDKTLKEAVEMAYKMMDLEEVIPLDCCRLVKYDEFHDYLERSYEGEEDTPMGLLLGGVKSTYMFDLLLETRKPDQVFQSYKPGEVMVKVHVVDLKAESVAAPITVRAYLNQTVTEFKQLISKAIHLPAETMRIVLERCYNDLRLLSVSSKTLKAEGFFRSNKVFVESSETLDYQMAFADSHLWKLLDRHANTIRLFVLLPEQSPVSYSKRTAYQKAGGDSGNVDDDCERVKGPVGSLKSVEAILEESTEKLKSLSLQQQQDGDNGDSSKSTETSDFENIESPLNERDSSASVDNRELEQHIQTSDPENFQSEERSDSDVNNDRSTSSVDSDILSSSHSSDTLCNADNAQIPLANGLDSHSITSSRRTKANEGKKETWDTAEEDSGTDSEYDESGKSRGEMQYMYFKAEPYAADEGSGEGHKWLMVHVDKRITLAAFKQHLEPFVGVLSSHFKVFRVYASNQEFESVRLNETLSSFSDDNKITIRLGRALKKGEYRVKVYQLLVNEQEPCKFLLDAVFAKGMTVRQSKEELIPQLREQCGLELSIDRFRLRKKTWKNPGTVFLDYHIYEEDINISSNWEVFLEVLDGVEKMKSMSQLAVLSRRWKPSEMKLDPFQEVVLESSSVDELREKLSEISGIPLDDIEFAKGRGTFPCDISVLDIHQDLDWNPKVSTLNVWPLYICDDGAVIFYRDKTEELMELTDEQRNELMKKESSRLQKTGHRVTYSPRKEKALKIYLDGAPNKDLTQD
# Outline: as §1
# [4] = target: T3, USP48 (UniProt Q86UV5)
# T3 sequence (whole entry): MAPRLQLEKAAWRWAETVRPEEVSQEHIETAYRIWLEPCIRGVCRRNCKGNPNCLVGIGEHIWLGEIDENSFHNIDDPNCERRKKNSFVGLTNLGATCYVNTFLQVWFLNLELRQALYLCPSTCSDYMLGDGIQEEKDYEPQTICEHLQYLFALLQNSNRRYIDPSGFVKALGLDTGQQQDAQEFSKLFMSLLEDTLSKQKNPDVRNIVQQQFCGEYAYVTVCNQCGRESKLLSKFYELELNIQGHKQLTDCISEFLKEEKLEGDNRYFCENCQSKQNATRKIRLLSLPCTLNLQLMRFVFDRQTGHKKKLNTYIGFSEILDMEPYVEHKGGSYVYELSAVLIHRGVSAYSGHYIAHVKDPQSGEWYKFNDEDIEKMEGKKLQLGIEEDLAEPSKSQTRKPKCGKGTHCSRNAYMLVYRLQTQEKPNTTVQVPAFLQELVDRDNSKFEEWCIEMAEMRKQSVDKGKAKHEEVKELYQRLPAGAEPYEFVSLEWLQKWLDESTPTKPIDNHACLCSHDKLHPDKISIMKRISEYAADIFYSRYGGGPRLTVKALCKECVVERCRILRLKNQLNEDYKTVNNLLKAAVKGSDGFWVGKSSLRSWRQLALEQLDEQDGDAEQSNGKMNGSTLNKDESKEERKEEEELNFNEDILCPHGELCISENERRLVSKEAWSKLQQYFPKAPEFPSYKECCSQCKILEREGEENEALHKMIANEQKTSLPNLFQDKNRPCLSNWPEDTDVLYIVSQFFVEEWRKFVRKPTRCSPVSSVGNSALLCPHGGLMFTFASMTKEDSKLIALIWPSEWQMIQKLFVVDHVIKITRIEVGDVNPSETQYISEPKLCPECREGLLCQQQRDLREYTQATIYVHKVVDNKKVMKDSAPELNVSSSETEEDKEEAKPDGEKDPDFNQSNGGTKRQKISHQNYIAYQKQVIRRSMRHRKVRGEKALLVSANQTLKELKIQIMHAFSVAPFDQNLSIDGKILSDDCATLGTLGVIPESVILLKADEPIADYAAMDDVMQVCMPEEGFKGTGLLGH
# Outline: as §1
# [5] = target: T4, USP5 (UniProt P45974)
# T4 sequence (whole entry): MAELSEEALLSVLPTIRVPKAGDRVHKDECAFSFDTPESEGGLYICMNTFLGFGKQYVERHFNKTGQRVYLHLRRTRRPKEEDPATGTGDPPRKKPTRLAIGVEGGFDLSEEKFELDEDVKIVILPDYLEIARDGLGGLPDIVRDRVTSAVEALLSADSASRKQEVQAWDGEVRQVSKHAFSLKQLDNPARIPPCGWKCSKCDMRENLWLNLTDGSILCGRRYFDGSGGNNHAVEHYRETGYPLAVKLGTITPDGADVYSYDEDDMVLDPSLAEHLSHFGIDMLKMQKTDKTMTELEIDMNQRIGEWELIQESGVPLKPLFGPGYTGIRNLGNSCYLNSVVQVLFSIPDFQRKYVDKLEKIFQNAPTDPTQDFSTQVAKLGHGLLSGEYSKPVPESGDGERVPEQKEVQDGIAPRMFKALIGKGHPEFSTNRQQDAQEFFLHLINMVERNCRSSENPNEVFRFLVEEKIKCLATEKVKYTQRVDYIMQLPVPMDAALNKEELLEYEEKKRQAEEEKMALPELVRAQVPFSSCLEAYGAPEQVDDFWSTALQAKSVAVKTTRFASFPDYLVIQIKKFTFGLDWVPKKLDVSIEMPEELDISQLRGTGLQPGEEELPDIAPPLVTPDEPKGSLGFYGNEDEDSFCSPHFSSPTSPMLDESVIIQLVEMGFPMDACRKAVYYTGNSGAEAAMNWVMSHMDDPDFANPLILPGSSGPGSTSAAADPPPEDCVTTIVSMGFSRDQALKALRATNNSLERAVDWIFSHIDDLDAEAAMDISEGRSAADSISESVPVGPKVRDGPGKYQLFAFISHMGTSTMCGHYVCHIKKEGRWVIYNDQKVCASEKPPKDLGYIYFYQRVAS
# Outline: as §1
# [6] = target: USP54 (UniProt Q70EL1)
# Outline: as §1
# [7] = target: USP7 (UniProt Q93009)
# Outline: as §1
# [8] = target: T5, USP8 (UniProt P40818)
# T5 sequence (whole entry): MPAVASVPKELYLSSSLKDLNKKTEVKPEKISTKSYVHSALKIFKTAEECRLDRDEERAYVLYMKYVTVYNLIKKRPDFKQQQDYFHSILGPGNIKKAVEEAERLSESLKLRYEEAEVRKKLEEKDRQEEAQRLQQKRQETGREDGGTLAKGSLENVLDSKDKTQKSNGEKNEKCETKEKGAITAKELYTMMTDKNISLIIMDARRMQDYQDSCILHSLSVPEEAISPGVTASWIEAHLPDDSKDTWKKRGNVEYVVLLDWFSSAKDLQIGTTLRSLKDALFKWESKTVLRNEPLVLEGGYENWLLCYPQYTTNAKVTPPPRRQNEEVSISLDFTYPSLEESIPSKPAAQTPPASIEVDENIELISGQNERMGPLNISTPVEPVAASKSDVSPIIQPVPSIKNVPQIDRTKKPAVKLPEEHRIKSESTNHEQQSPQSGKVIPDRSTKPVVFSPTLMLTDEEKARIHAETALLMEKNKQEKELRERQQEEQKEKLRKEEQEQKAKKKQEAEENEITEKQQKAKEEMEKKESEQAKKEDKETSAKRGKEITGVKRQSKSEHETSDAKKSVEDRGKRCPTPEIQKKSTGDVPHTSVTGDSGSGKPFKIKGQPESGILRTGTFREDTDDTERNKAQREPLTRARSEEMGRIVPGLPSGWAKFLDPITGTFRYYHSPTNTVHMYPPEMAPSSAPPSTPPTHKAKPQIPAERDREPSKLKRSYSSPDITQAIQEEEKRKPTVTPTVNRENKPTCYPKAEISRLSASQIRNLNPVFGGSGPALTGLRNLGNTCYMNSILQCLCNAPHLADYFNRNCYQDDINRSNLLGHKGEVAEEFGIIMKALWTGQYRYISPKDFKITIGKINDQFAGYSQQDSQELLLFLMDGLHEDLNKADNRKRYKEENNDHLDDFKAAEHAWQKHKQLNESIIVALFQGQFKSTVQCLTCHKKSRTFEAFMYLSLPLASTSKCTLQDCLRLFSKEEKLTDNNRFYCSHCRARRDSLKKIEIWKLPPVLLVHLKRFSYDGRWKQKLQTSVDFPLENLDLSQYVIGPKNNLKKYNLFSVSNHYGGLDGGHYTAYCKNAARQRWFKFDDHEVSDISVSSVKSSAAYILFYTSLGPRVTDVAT
# Outline: as §1
# [9] = target: USP9X (UniProt Q93008)
# Outline: as §1
# [10] = target: UniProt O00487
# Outline: as §1
# UniProt O00487, sequence (O00487 whole entry): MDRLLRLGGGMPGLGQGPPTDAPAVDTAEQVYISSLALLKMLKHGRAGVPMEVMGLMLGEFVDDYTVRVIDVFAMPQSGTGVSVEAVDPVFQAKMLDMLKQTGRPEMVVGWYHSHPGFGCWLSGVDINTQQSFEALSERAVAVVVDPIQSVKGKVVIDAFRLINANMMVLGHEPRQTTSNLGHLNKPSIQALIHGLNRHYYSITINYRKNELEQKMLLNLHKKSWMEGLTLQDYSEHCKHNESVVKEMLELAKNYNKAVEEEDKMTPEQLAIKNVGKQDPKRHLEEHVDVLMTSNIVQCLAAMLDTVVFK
# USP9X, sequence (Q93008 whole entry): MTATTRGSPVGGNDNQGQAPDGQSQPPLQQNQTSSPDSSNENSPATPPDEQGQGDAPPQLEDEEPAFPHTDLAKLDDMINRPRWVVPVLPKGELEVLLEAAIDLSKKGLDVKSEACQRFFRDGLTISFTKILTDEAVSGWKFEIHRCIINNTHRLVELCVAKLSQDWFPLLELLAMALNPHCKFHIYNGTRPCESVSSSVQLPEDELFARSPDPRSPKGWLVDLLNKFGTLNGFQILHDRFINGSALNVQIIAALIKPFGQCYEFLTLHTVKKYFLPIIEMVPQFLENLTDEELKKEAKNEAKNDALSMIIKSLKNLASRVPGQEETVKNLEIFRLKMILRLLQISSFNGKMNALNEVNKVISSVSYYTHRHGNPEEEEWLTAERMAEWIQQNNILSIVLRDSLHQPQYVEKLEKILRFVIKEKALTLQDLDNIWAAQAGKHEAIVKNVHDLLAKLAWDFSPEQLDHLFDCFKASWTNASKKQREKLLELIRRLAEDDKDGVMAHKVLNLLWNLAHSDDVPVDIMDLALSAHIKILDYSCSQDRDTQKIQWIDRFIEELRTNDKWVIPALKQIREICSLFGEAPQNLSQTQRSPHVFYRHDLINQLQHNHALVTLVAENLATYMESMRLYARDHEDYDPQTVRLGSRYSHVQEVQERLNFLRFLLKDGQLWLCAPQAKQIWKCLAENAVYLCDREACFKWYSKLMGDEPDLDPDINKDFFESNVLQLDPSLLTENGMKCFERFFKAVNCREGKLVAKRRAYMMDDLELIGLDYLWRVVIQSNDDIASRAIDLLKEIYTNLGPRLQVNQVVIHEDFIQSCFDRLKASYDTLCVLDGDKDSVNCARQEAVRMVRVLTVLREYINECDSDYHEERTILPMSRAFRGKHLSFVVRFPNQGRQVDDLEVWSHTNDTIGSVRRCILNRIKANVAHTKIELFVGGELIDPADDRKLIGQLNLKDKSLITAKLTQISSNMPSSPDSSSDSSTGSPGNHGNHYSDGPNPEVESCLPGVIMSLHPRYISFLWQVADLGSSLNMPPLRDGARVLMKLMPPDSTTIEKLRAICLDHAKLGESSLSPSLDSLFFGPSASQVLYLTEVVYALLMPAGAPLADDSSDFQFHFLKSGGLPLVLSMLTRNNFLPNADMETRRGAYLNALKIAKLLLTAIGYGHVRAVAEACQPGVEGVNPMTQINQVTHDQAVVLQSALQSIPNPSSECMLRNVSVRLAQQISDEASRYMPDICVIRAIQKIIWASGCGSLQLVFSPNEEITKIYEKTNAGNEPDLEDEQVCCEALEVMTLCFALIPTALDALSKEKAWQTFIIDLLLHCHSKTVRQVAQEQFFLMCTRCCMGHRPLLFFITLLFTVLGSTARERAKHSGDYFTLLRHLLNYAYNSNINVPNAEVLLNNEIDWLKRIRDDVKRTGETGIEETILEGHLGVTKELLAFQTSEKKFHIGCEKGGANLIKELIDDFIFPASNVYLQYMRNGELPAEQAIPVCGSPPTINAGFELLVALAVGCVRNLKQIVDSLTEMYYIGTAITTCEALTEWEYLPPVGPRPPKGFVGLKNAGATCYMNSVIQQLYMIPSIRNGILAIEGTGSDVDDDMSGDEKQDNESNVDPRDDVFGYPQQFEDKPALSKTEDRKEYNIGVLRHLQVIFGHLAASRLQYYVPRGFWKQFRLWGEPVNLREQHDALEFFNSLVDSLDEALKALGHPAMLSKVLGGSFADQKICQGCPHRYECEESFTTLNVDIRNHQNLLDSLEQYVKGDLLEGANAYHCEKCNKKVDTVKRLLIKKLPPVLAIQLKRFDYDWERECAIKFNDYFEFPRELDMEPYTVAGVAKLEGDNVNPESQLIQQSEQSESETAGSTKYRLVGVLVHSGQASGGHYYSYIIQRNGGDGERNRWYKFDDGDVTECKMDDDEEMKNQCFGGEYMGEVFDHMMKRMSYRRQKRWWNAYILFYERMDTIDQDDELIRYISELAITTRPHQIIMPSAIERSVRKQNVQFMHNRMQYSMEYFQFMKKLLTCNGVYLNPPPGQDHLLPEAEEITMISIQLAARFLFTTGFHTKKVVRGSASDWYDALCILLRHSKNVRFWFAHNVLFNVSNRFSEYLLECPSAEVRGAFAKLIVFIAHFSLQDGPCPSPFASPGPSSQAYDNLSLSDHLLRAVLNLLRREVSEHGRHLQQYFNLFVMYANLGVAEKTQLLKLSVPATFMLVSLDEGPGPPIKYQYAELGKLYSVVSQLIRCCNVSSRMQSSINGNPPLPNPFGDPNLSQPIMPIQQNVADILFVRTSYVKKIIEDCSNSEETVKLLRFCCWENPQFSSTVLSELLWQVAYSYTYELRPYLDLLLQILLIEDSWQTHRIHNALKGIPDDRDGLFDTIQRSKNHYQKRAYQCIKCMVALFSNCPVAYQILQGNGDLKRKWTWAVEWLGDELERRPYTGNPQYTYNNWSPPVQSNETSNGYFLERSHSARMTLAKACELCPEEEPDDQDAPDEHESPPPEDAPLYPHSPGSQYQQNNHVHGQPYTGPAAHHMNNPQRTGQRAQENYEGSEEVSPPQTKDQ
# USP54, sequence (Q70EL1 whole entry): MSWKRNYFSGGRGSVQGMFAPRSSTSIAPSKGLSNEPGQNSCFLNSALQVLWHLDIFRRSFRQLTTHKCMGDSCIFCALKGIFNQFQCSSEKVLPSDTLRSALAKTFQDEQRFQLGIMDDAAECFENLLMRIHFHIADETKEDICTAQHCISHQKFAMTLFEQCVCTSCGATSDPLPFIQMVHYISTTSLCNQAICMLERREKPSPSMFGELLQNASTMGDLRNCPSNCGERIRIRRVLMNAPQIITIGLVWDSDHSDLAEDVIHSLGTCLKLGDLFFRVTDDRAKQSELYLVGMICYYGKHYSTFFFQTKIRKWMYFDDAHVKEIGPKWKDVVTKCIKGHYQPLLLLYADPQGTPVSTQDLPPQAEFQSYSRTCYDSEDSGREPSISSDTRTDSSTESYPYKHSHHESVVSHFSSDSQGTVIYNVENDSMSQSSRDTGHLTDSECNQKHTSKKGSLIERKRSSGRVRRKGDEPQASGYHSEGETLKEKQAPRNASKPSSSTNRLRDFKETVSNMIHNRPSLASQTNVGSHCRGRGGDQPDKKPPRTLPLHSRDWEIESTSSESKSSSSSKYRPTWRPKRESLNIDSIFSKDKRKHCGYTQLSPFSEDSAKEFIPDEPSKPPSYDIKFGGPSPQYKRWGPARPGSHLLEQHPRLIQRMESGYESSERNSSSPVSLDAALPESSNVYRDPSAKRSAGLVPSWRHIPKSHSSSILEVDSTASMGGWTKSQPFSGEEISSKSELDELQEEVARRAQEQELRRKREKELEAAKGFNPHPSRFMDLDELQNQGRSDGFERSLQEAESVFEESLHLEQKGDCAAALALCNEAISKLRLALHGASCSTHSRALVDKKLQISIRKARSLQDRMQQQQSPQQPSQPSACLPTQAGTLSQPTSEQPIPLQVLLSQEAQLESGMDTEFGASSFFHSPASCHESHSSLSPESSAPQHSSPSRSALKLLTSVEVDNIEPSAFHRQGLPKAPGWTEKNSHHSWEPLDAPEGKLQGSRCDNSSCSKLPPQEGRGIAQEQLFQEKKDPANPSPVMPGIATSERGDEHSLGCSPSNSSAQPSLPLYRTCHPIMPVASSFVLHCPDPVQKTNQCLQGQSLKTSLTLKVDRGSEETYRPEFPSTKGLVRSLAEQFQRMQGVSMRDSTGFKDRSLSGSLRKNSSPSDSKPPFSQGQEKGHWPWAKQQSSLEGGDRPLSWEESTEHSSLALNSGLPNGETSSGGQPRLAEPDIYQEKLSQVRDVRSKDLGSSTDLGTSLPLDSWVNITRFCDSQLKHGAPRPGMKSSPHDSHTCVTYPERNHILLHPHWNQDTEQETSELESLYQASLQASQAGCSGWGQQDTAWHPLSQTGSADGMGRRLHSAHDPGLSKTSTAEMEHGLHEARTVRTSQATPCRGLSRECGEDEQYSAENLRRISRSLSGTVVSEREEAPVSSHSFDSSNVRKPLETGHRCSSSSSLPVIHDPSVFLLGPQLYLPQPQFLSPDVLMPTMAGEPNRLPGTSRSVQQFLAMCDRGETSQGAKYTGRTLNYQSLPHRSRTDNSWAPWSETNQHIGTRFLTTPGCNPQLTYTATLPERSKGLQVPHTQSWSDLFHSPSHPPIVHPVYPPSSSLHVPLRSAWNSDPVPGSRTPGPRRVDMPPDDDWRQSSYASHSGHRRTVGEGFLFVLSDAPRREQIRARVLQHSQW
# USP46, sequence (P62068 whole entry): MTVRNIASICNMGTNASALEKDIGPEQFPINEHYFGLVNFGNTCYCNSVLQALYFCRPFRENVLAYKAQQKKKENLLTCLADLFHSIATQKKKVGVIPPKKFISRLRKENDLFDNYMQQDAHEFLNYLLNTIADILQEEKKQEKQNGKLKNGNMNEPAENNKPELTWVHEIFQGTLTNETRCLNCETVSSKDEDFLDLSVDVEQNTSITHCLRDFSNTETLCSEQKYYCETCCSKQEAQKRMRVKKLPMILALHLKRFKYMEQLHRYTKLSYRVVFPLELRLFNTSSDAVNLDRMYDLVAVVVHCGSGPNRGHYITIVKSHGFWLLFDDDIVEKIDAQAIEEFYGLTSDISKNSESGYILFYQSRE
SMILES,log2 ratio of Biotin-Ahx-Ub-VS probe labelling [1],log2 ratio of Biotin-Ahx-Ub-VS probe labelling [2],log2 ratio of Biotin-Ahx-Ub-VS probe labelling [3],log2 ratio of Biotin-Ahx-Ub-VS probe labelling [4],log2 ratio of Biotin-Ahx-Ub-VS probe labelling [5],log2 ratio of Biotin-Ahx-Ub-VS probe labelling [6],log2 ratio of Biotin-Ahx-Ub-VS probe labelling [7],log2 ratio of Biotin-Ahx-Ub-VS probe labelling [8],log2 ratio of Biotin-Ahx-Ub-VS probe labelling [9],log2 ratio of Biotin-Ahx-Ub-VS probe labelling [10]
Cl.O=C(CCl)N1CC(c2ccc(Br)cn2)C1,0.0546,-0.129,-0.944,-0.383,0.197,0.556,-1.29 (active),-0.318,-0.297,-0.285
O=C(CCl)NCc1cccc(N2CCCC2=O)c1,-0.175,0.179,0.109,-0.0848,0.238,0.342,-0.0593,-0.147,-0.272,0.135
O=C(CCl)N1CCc2ccccc2C(O)C1 (stereo not given),0.325,-0.184,0.0442,-0.682,-0.103,0.265,-0.687,-0.372,-0.333,-0.0272
O=C(CCl)N1CCC(C(=O)N2CCCCCC2)CC1,0.671,-0.142,-0.239,-0.0351,0.0959,0.452,-0.714,-0.0368,-0.297,-0.112
